Measurements reported in the supplement of paper PMC9694430.

How the values were obtained:
Assay in all cases: thermal shift delta Tm vs DMSO control; higher = stronger stabilization (binding)
Conditions in all cases: 12.5 µM; protein concentration 2 µM
LOC_OS01G01410-cb001 = tested on: LOC_OS01G01410-cb001
Summary of the method: (§1)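 Purified, E. coli-expressed rice kinase domain constructs were tested by differential scanning fluorimetry in 96-well plates: 19.5 μl of 2 μM kinase in 100 mM potassium phosphate pH 7.5, 150 mM NaCl, 10% glycerol, 5 × SYPRO Orange, plus compound in DMSO. Fluorescence was read from 25°C to 95°C at 0.05°C/s. Melting temperatures came from Boltzmann fits, and the shift is the triplicate mean relative to protein with DMSO alone.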

LOC_OS01G02750-cb003 = tested on: LOC_OS01G02750-cb003
Summary of the method: as §1

LOC_OS01G10900-cb004 = tested on: LOC_OS01G10900-cb004
Summary of the method: as §1

LOC_OS01G13800-cb001 = tested on: LOC_OS01G13800-cb001
Summary of the method: as §1

LOC_OS01G14860-cb001 = tested on: LOC_OS01G14860-cb001
Summary of the method: as §1

LOC_OS01G21960-cb002 = tested on: LOC_OS01G21960-cb002
Summary of the method: as §1

LOC_OS01G39600-cb002 = tested on: LOC_OS01G39600-cb002
Summary of the method: as §1

LOC_OS01G48390-cb002 = tested on: LOC_OS01G48390-cb002
Summary of the method: as §1

LOC_OS01G51400-cb002 = tested on: LOC_OS01G51400-cb002
Summary of the method: as §1

LOC_OS01G52050-cb004 = tested on: T1, LOC_OS01G52050-cb004
T1 sequence (whole entry): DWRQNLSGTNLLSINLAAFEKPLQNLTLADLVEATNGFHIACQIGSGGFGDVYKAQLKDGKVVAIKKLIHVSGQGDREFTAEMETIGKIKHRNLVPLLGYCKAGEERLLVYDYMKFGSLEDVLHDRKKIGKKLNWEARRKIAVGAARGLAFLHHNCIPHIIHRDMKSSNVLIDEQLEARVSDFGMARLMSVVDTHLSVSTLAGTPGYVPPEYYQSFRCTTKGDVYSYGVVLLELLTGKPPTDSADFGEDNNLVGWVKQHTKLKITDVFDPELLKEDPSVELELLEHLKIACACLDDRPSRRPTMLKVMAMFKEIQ
Summary of the method: as §1

LOC_OS01G57100-cb003 = tested on: LOC_OS01G57100-cb003
Summary of the method: as §1

LOC_OS01G60330-cb001 = tested on: LOC_OS01G60330-cb001
Summary of the method: as §1

LOC_OS01G60700-cb002 = tested on: LOC_OS01G60700-cb002
Summary of the method: as §1

LOC_OS01G63280-cb003 = tested on: LOC_OS01G63280-cb003
Summary of the method: as §1

LOC_OS01G67340-cb003 = tested on: LOC_OS01G67340-cb003
Summary of the method: as §1

LOC_OS01G70970-cb002 = tested on: LOC_OS01G70970-cb002
Summary of the method: as §1

LOC_OS02G07810-cb001 = tested on: LOC_OS02G07810-cb001
Summary of the method: as §1

LOC_OS02G08530-cb003 = tested on: LOC_OS02G08530-cb003
Summary of the method: as §1

LOC_OS02G14120-cb001 = tested on: LOC_OS02G14120-cb001
Summary of the method: as §1

LOC_OS02G17970-cb001 = tested on: LOC_OS02G17970-cb001
Summary of the method: as §1

Row | SMILES | thermal shift delta Tm (LOC_OS01G01410-cb001) [°C] | thermal shift delta Tm (LOC_OS01G02750-cb003) [°C] | thermal shift delta Tm (LOC_OS01G10900-cb004) [°C] | thermal shift delta Tm (LOC_OS01G13800-cb001) [°C] | thermal shift delta Tm (LOC_OS01G14860-cb001) [°C] | thermal shift delta Tm (LOC_OS01G21960-cb002) [°C] | thermal shift delta Tm (LOC_OS01G39600-cb002) [°C] | thermal shift delta Tm (LOC_OS01G48390-cb002) [°C] | thermal shift delta Tm (LOC_OS01G51400-cb002) [°C] | thermal shift delta Tm (LOC_OS01G52050-cb004) [°C] | thermal shift delta Tm (LOC_OS01G57100-cb003) [°C] | thermal shift delta Tm (LOC_OS01G60330-cb001) [°C] | thermal shift delta Tm (LOC_OS01G60700-cb002) [°C] | thermal shift delta Tm (LOC_OS01G63280-cb003) [°C] | thermal shift delta Tm (LOC_OS01G67340-cb003) [°C] | thermal shift delta Tm (LOC_OS01G70970-cb002) [°C] | thermal shift delta Tm (LOC_OS02G07810-cb001) [°C] | thermal shift delta Tm (LOC_OS02G08530-cb003) [°C] | thermal shift delta Tm (LOC_OS02G14120-cb001) [°C] | thermal shift delta Tm (LOC_OS02G17970-cb001) [°C]
1 | O=c1ncn2nc(Sc3ccc(F)cc3F)ccc2c1-c1c(Cl)cccc1Cl | 0.07 | 0.77 | 0.61 | 0.23 | 0.42 | 0.49 | -0.38 | 0.32 | 0.15 | 0.02 | 1.7 | 0.91 | 0.86 | 0.47 | -0.29 | 0.12 | 0.79 | 0.67 | 0.31 | 0.56
2 | N#C/C(=C(/N)Sc1ccc(N)cc1)c1ccccc1C(F)(F)F | 1.06 | -0.14 | 0.32 | 0.3 | 0.5 | 0.38 | -0.02 | 0.18 | -0.05 | 0.3 | 0.82 | 0.59 | 0.64 | -0.09 | -0.57 | 0.23 | 0.12 | 0.32 | -0.1 | 0.43
3 | Cc1cn(-c2cc(NC(=O)c3ccc(C)c(Nc4nccc(-c5cnccn5)n4)c3)cc(C(F)(F)F)c2)cn1 [Radotinib] | 0.24 | 1.63 | 2.41 | 0.87 | 0.52 | 0.96 | -0.12 | 0.73 | 0.16 | 0.51 | 1.49 | 1.07 | 1.39 | 0.63 | 0.48 | 0.3 | 1.04 | 0.67 | 1.36 | 1.82
4 | CCc1nc(C(N)=O)c(Nc2ccc(N3CCC(N4CCN(C)CC4)CC3)c(OC)c2)nc1NC1CCOCC1 [Gilteritinib (ASP2215)] | 4.13 | 2.42 | 2.14 | 0.93 | 2.59 | 3.21 | 2.87 | 1.66 | 0.63 | 8.54 | 4.25 | 11.5 | 1.96 | 1.07 | 4.03 | 5.09 | 1.35 | 5.51 | 13.1 | 1.65
5 | CCOC(=O)c1cnc2ccc(-c3cncc(NS(=O)(=O)c4ccccc4)c3)cn12 | 1.19 | 2.3 | 1.17 | 0.29 | 0.13 | 1.06 | 0.33 | 0.35 | 0.6 | 0.54 | 2.2 | 0.95 | 1.04 | 0.47 | 0.76 | 0.2 | 1.1 | 1.79 | -0.08 | 0.87
6 | CC(C)Oc1ccc(-c2nn([C@@H](C)c3oc4ccc(F)cc4c(=O)c3-c3cccc(F)c3)c3ncnc(N)c23)cc1F | 0.45 | 1.4 | 0.72 | 0.18 | 0.59 | 0.77 | -0.2 | 1.45 | 0.32 | 0.73 | 1.03 | 1.25 | 0.79 | 0.47 | 0.6 | 0.55 | -0.1 | 0.12 | 1.41 | 1.06
7 | Cc1c(Cn2c(C)nc3c(C(=O)O)cc(N4CCOCC4)cc32)cccc1C(F)(F)F | 0.42 | 2.18 | 0.15 | -0.48 | -0.01 | 0.56 | 0.55 | 5.45 | 0.63 | -0.39 | 1.01 | 0.83 | 0.4 | -0.3 | 0.23 | 0.27 | 0.73 | 0.55 | -0.38 | 0.26
8 | O=c1c(O)c(-c2ccc(O)c(O)c2)oc2cc(O)cc(O)c12 [Quercetin] | 3.05 | 7.25 | 1.68 | 1.97 | 3.55 | 3.4 | 6.51 | 2.95 | 1.5 | 6.25 | 2.71 | 8.09 | 0.35 | 10.7 | 5.98 | 2.14 | 2.05 | 2.33 | 3.39 | 1.77
9 | COc1ccc(-c2ccc3c(N4CCOCC4)nc(N4C[C@@H](C)O[C@@H](C)C4)nc3n2)cc1CO | 0.64 | 0.68 | 0.83 | -0.38 | 0.08 | -0.07 | -0.02 | -0.04 | -0.03 | 0.27 | 0.55 | 0.67 | 0.28 | -0.12 | -0.53 | -0.02 | 0.61 | 0.4 | -0.18 | 0.46
10 | COc1cc(N2CCN(C)CC2)ccc1Nc1nccc(-c2cn(C)c3cnccc23)n1 | 1.86 | 0.45 | 1.77 | 0.56 | 0.92 | 1.48 | -0.38 | 1.57 | 0.19 | 1.15 | 1.48 | 2 | 1.01 | 0.34 | 0.37 | 0.31 | 0.46 | 3.48 | 5.04 | 0.61
11 | Cc1ccc(-n2nc(C(C)(C)C)cc2NC(=O)Nc2ccc(OCCN3CCOCC3)c3ccccc23)cc1 [Doramapimod (BIRB 796)] | 0.6 | 0.28 | 0.4 | 0.47 | 1.26 | 0.35 | 0.04 | 0.73 | 0.2 | 1.1 | 1.19 | 1.27 | 0.98 | 1.11 | 0.16 | 0.56 | 0.89 | 0.89 | 0.95 | 0.9
12 | Cn1ncc(Cl)c1-c1cc(C(=O)N[C@H](CN)Cc2cccc(F)c2)sc1Cl | 0.78 | 2.36 | 0.19 | -0.25 | 0.67 | 0.59 | -0.1 | 0.28 | 0.18 | 0.5 | 0.79 | 0.75 | 0.77 | 0.1 | 0.54 | 0.15 | 0.41 | 0.69 | 1.31 | 0.56
13 | Cc1ccc(C(=O)Nc2ccc(Oc3cc4cnn(C)c4cc3-c3cn[nH]c3)c(F)c2)c(=O)n1-c1ccc(F)cc1 | 0.22 | 3.21 | 0.37 | 1.46 | 3.24 | 0.63 | 0.72 | 1.1 | 0.84 | 2.17 | 2.31 | 1.94 | 1.29 | 5.18 | 1.33 | 0.33 | 1.19 | 1.25 | 5.05 | 1.48
